We go through 37 compounds from PubChem BioAssay (EPA / NIEHS).

SMILES strings stand for the structures. Where “and” joins values, the source holds several entries; their conditions need not be identical. Equal entries are not always repeated. The source holds several records for some structures; these can differ, active in one and inactive in another. Calls of active or inactive are those of the source. Rule for the calls: active = hit-call score of the fitted dose curve at least 0.9, where 1 is the maximum; inactive = score below 0.9.

Read-out in the assay: Vascular cell adhesion molecule 1 (VCAM1), VCAM1 (gene 7412)
The experiment in a line: BSK_hDFCGF_VCAM1: BioMAP Diversity Plus: hDFCGF Assay for Vascular cell adhesion molecule 1 (VCAM1) Biomarker Activity (AID 2283065). The settings on record: primary human foreskin fibroblasts; actives raise or lower the signal. How it is done: BSK_hDFCGF is a cell-based, multiplexed-readout assay that uses foreskin fibroblast, a human skin primary cell, with measurements taken at 24 hours after chemical dosing in a 96-well plate.BSK_hDFCGF_VCAM1 is an assay component measured in the BSK_hDFCGF assay. It measures VCAM-1 antibody related to regulation of gene expression using ELISA technology.Data from the assay component BSK_hDFCGF_VCAM1 was analyzed into 1 assay endpoint. This assay endpoint, BSK_hDFCGF_VCAM1, was analyzed with bidirectional fitting relative to DMSO as the negative control and baseline of activity. Using a type of binding reporter, gain or loss-of-signal activity can be used to understand changes in the signaling as they relate to the gene VCAM1. Furthermore, this assay endpoint can be referred to as a primary readout, because this assay has produced multiple assay endpoints where this one serves a signaling function. To generalize the intended target to other relatable targets, this assay endpoint is annotated to the cell adhesion molecules intended target family, where the subfamily is Immunoglobulin CAM.
The levels of cell surface (or secreted, indicated by the prefix "s") biomarker endpoints were measured by ELISA. Overt cytotoxicity to cells in confluent adherent cultures (all systems other than the BT system) was assessed by measuring total protein levels using sulforhodamine B (SRB) staining in parallel cultures at the time of biomarker measurements, indicated as SRB endpoints. For proliferation assays for adherent cell types, individual cell types are cultured at sub-confluence and relative cell numbers quantified by SRB staining at time points optimized for each system (48 h: 3C and CASM3C systems; 72 h: BT and HDF3CGF systems; 96 h: SAg system). SRB was performed by staining cells with 0.1% SRB after fixation with 10% TCA and reading wells at 560 nm.Viability and proliferation of PBMC (T cells) was quantified by Alamar Blue reduction for the SAg and BT systems. For PBMC viability (referred to as PBMC Cytotoxicity within the assay endpoint names), cells were plated (75,000/well in a 96-well plate) and then chemical samples added for 1 h before addition of activators, SEB and TSST-1 (20 ng/mL final concentration each). Cells were incubated for 90 h. Then, Alamar Blue (20 uL/well) (Invitrogen, Cat DAL1100) was added for 6 h, and the plates were read with a fluorescence microplate reader at 546/580 nm (excitation/emission). For PBMC proliferation, cells were plated and activated as above but incubated for only 16 h prior to addition of Alamar Blue. Plates were read after 6 h.
In general, AC50 refers to the midpoint of the concentration-response curve, whichever way the signal moves. In the case of `OCCC(F)(F)C(F)(F)C(F)(F)C(F)(F)C(F)(F)C(F)(F)C(F)(F)C(F)(F)F`, the AC50 is 16.1 µM (active) and 12.8 µM (active); the outcome was inactive. As for `CCOC(=O)CC(O)(CC(=O)OCC)C(=O)OCC`, the outcome was inactive. Take `CCC(C)(C)C1CCC(O)CC1` (stereo not given): the outcome was inactive. `CCCOc1sc(C(=O)N2CCC(c3cc(CN)ccc3F)CC2)c(C)c1Br`: the AC50 was 9.91 µM (active). The same measure, in the same setting: the figure for `CC(C)(C)CC(C)(C)c1ccc(O)c(-n2nc3ccccc3n2)c1` is 15.8 µM (active). Still for that read-out and setting: the figure for `CCN(CC)CCNc1ccc(CNC=O)c2sc3ccc(OC)cc3c(=O)c12` is 32.4 µM (active). With `C#C[C@]1(O)CC[C@H]2[C@@H]3CCC4=CC(=O)CC[C@@H]4[C@H]3CC[C@@]21C`, the outcome was inactive.

`CC#C[C@]1(O)CC[C@H]2[C@@H]3CCC4=CC(=O)CCC4=C3[C@@H](c3ccc(N(C)C)cc3)C[C@@]21C`: the result was inactive. On to `O=c1c(-c2ccc(O)cc2)coc2cc(O)ccc12`, for which the result was inactive. With `N#C[C@@H]1CC(F)(F)CN1C(=O)CNC1CC2CCC(C1)N2c1ncccn1` (stereo not given in full), the outcome was inactive. For the compound `Nc1cccc2c(N)cccc12`, the AC50 was 6.83 µM (active). Regarding `CN1CCN(c2ccccc2/C=C2\SCCN(c3ccc(Cl)c(Cl)c3)C2=O)CC1`, the AC50 is 31.8 µM (active). As for `CCCCCCCCCCCCCC[N+](C)(C)C`, the AC50 is 4.06 µM (active). `C[C@@H]1C[C@H]2[C@@H]3CCC4=CC(=O)C=C[C@]4(C)[C@@]3(F)[C@@H](O)C[C@]2(C)[C@@]1(O)C(=O)COP(=O)(O)O`: the AC50 was 8.68 µM (active) and the result was inactive.

Turning to `CCCCC(CC)COC(=O)CCCCC(=O)OCc1ccccc1` (stereo not given), the outcome was inactive. Turning to `Cc1cc(CCN2CCN(c3nsc4ccccc34)CC2)cc2c1NC(=O)CC2(C)C`, the AC50 was 5.57 µM (active). Turning to `CC(C)CCCCCCOC(=O)CCCCC(=O)OCCCCCCC(C)C`, the result was inactive. Regarding `CC(=O)NC1(c2cccc(F)c2)CCN(CC[C@@]2(c3ccc(Cl)c(Cl)c3)CN(c3ccccc3)C(=O)CO2)CC1`, the AC50 was 27 µM (active). Consider `CCCCCCCCOC(=O)CCCCCCCCC(=O)OCCCCCCCC`, for which the outcome was inactive. As for `Cc1oc(-c2ccccc2)nc1CCOc1ccc(C[C@H](Nc2ccccc2C(=O)c2ccccc2)C(=O)O)cc1`, the AC50 was 3.61 µM (active). On the same count and under the same terms, in the case of `NC(=O)N1C(=O)C(C(=O)c2cc(Cl)cs2)c2cc(F)c(Cl)cc21` (stereo not given) it was 5.54 µM (active). With `Cc1cc(C)c(O)c(C)c1`, the outcome was inactive. As for `CCCCOCCO`, the result was inactive. Take `CCc1ccc(CCOc2ccc(CC3SC(=O)NC3=O)cc2)nc1` (stereo not given): the outcome was inactive. With `CCc1nn(C2CCCCC2)c2cc(C3(C#N)CCC(C(=O)O)CC3)ccc12` (stereo not given), the AC50 is 7.89 µM (active). As for `CN1CCC[C@H]1c1cccnc1`, the result was inactive. Turning to `COc1ccc([N+](=O)[O-])cc1N`, the result was inactive. `Oc1cccc(O)c1`: the outcome was inactive.

As for `CN(C)C=O`, the result was inactive. Still for that read-out and setting: in the case of `O=C(O)c1ccccc1C(c1ccc(O)cc1)c1ccc(O)cc1` it was “inactive”.

Turning to `CC(C)(C)c1ccc(O)c(C(C)(C)C)c1`, the AC50 is 9.1 µM (active).

In the case of `COCC(C)O` (stereo not given), the outcome was inactive. Take `c1ccc2c(c1)Cc1ccccc1-2`: the outcome was inactive. The same measure, in the same setting: the entry for `CC(=O)CC(C)(C)O` is “inactive”; for `OC1CCC(C2CCCCC2)CC1` (stereo not given) it is “inactive”; for `CC[C@H](C)[C@@H](C(=O)O)n1sc2ccccc2c1=O` it is “inactive”. Consider `OCCC(F)(F)C(F)(F)C(F)(F)C(F)(F)C(F)(F)C(F)(F)F`, for which the AC50 is 30 µM (active) and 47.4 µM (active); the outcome was inactive.
